Source: PubChem BioAssay (National Center for Advancing Translational Sciences (NCATS))
Shiga inhibitor: A qHTS for Small Molecule Inhibitors of Shiga Toxin | Vero cells, Shiga toxin protein synthesis inhibition reporter | 290,000 tested, 9.2% active | inhibition, % at 38.7 µM; in the data active = inhibition mostly above about 28%, no sharp cut-off; inactive = mostly below about 43%; note: 0% is about no effect
Pf growth 96h: Primary qHTS for delayed death inhibitors of the malarial parasite plastid, 96 hour incubation | P. falciparum luciferase reporter growth, 96 h | Potency, µM (highest dose often 28.7 µM), without a hit: at the highest dose activity change, negative = inhibition, hits mostly inhibitors | 320,000 tested, 6.9% active | AID 504834, 2011; note: potency is the fitted concentration of half-maximal effect; % is set by controls: 0 for no effect and ±100 for the full control effect
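Two parasite generations (96 h, 37 C, 5% CO2) of compound exposure in infected erythrocytes (0.05% parasitemia, 2% hematocrit). Luciferase-reporter P. falciparum; decreased luminescence indicates inhibited growth, aimed at apicoplast-acting delayed death.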
Cycloheximide cs: Cycloheximide Counterscreen for Small Molecule Inhibitors of Shiga Toxin; max response, %; AID 2314, 2010; cell reporter, cycloheximide protein synthesis inhibition counterscreen; 300,000 tested, 12% active; in the data active = max response mostly above about 13%, no sharp cut-off; inactive = mostly below about 14%; note: read at 38.3 µM for the half of the compounds with a filed dose; 0% is about no effect
Pf growth 48h: Primary qHTS for delayed death inhibitors of the malarial parasite plastid, 48 hour incubation. P. falciparum luciferase growth in erythrocytes, 48 h. Potency, µM (series often up to 28.7 µM), for the others: at the highest dose activity change, negative = inhibition, usual class: inhibitors. 310,000 tested, 5.9% active. AID 504832, 2011; note: potency is the fitted concentration of half-maximal effect; % is set by controls: 0 for no effect and ±100 for the full control effect
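Growth was read as firefly luciferase luminescence after a 48 h, 37 C, 5% CO2 exposure of compounds to reporter-bearing P. falciparum cultures (0.1% parasitemia, 2% hematocrit final) in Albumax-supplemented RPMI 1640.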
* hit, by the source's call; i = inactive; ? = inconclusive; . = no result given. In the library only some 21% were active in any assay of this set; here they are far more common. Unless noted, calls come from the whole dose curve; as a rule, active = well fitted inhibition curve with a large enough effect; inconclusive = small, poorly fitted or top-dose-only effect, or another doubt; inactive = no such curve, though single readings can be large or run the other way.

SMILES	Shiga inhibitor	Pf growth 96h	Cycloheximide cs	Pf growth 48h
O=C(O)c1cccc2c1-c1ccccc1/C2=N\Nc1ccccc1	116*	-18%	50*	61%
COc1cc(C(=O)Oc2ccccc2/C=N/NC(=O)c2ccc(Cl)cc2)cc(OC)c1OC	55*	6%	15*	13µM*
COCC1CCN(Cc2cn[nH]c2-c2ccc(OC)c(F)c2)C1 (stereo unspecified)	-6	14%	7	-12%
Cc1cc(C)c2nc(N3CCC(C(=O)NCCCN4CCCCC4)CC3)sc2c1	18	.	5	.
O=C(Nc1ccc(S(=O)(=O)N2CCCC2)cc1)c1ccccc1	.	-10%	.	-30%
O=C(NC1CC2CCC(C1)N2Cc1ccccc1)c1ccccc1Cl (stereo unspecified)	-2	13µM*	-2	1%
Cc1cccc(OCC(=O)NCCCNC(=O)c2ccc(C)nc2)c1	22	-11%	-8	-1%
Cc1snc(SCC(=O)c2ccc([N+](=O)[O-])cc2)c1C#N	64*	0%	30*	?
C#CCOCCOCCOCCNc1nc(N2CCN(C(=O)[C@H](C)n3cc(CCCN=C(N)N)nn3)CC2)nc(N2CCN(C(=O)[C@H](C)n3cc(CCCN=C(N)N)nn3)CC2)n1	-6	0.74µM*	-3	?
COc1cccc(CNc2ccc3[nH]c(=O)[nH]c3c2)c1OCc1ccccc1F	-11	?	2	10%
O=C(Nc1ccc2c(c1)OCO2)c1cccc(Cl)c1	107*	?	49*	244%
CC(=O)Nc1ccc2c(CN3C(=O)NC(C)(c4ccc(C)cc4)C3=O)cc(=O)oc2c1 (stereo unspecified)	-4	?	-2	?
Cc1nn(C)cc1/C=N/NC(=S)Nc1ccccc1	175*	-144%	71*	12%
O=C(c1cc2ccccc2o1)N1CCN(S(=O)(=O)c2ccc(F)c(F)c2F)CC1	.	10µM*	.	8.3µM*
Cc1cccc2cc(C(c3nnnn3CC3CCCO3)N3CCc4ccccc4C3)c(=O)[nH]c12 (stereo unspecified)	17	65%	-4	-6%
O=C(Nc1cccc(NC(=O)c2nccc3ccccc23)c1)c1ccco1	130*	?	45*	153%
COc1ccc(OC)c(CCNC(=O)CCCc2nnc3n(C)c(=O)c4sccc4n23)c1	-6	16%	-4	2%
COc1cc([N+](=O)[O-])cc(/C=N\NC(=O)C2COc3ccccc3O2)c1O (stereo unspecified)	1	-4%	-2	?
O=C(CSc1ncn[nH]1)Nc1ccc(S(=O)(=O)N2CCCC2)cc1	-16	?	-3	.
CN1C(=O)C(C(=O)Nc2ccccc2F)c2ccccc21 (stereo unspecified)	20	4%	-5	16%
CC(=O)c1cccc(NC(=O)CC2SC(N3CCCCC3)=NC2=O)c1 (stereo unspecified)	-4	?	-2	-3%
O=C(CSc1nnc(CNC(=O)c2cccc(C(F)(F)F)c2)o1)NC1CCCCC1	0	-23%	0	15%
Cc1cccc(CN2CCN(Cc3ccc(Cl)cc3)CC2)c1	-12	?	-4	.
O=C(NCC(c1ccc(F)cc1)N1CCOCC1)c1nn(-c2ccccc2)c(=O)c2ccccc12 (stereo unspecified)	.	?	.	9.3µM*
Cc1cc[n+]2c3c(cccc13)CCC2	-13	.	-1	3.7µM*
SMILES	Shiga inhibitor	Pf growth 96h	Cycloheximide cs	Pf growth 48h
CC(=O)n1cc([C@H]2C=C(C(=O)N3CCN(Cc4ccc5c(c4)OCO5)CC3)O[C@@H](OCc3ccc(CO)cc3)C2)c2ccccc21	12	3.3µM*	-3	4.7µM*
CCOc1ccccc1NC(=S)Nn1cnnc1	-25	-28%	5	2%
COc1cc(OC)cc(-c2nnc(SCc3c(F)cccc3Cl)o2)c1	81*	?	44*	?
Cn1cccc1C(=O)C(=O)Nc1ccc(F)c(F)c1	82*	i	45*	326%
COc1ccc(-c2nc3c(c(SCC(=O)N4CCOCC4)n2)Cc2c(CO)cnc(C)c2O3)cc1	-5	14%	13	?
C/C(=N/NC(=O)Cc1ccccc1)c1ccc(C)s1	-28	46%	25*	68%
C/C(=N\NC(=O)c1nnn(-c2nonc2N)c1CN1CCOCC1)c1ccc(CC(C)C)cc1	-2	17%	-2	29%
CC1CC(C)CN(C(=S)Nc2ccc(SC(F)F)cc2)C1 (stereo unspecified)	-11	34%	-3	22%
Cc1cccc(C)c1NC(=O)CN(C)C(=O)Cn1c(=O)cnc2ccccc21	11	31%	0	-10%
O=C(Nc1ccc(Cl)cc1Cl)c1ccc(-c2ccccc2)cc1	9	5%	-3	9%
CCc1ccc(CN2CCCC(CNC(=O)c3cccc(OC)c3OC)C2)cc1 (stereo unspecified)	.	?	-4	?
COC(=O)c1cccc(C23CC4(C2)[C@H](CN(Cc2cccnc2)[C@@H]4c2ccccc2)C3c2ccccc2)c1 (stereo partly specified)	-2	5.9µM*	1	12µM*
O=C1c2ccccc2NC(c2ccco2)N1O (stereo unspecified)	47	-12%	10	19%
O=[N+]([O-])c1ccc(-n2nnnc2CN2CCCCC2)cc1	-12	-2%	0	10%
CC(=O)O[C@H]1CC(=O)OC(C)(C)C2CC(=O)[C@]3(C)C(CC[C@@](C)([C@@H](O[C@@H]4O[C@H](CO)[C@@H](O)[C@H](O)[C@H]4O)c4ccoc4)[C@@]34O[C@@H]4C(=O)O)[C@]21C (stereo partly specified)	.	16%	.	2%
O=C(NCc1ccco1)C(c1cccs1)N(C(=O)C1COc2ccccc2O1)c1cccc(O)c1 (stereo unspecified)	16	?	12	10µM*
CC1CCCC(C)N1C(=O)COC(=O)Cc1c[nH]c2ccccc12 (stereo unspecified)	.	13%	.	0%
O=C(c1cccn2c(=O)c3cc4ccccc4cc3nc12)N1CCN(c2ccccc2)CC1	35*	?	23*	?
O=C(NCCN1CCOCC1)c1cc(-c2ccc(Cl)cc2Cl)on1	50*	0%	20*	64%
c1ccn(-c2ccc(-c3ccn[nH]3)cc2)c1	91*	i	37*	363%
CCOc1ccc(CN(C)C(=O)CN2C(=O)NC3(CCCc4ccccc43)C2=O)cc1 (stereo unspecified)	.	1.2µM*	.	?
O=C1c2ccccc2NC(c2ccccc2O)N1c1ccc(F)cc1 (stereo unspecified)	56*	278%	67*	.
Fc1ccccc1CSc1nnc(-c2cccnc2)o1	110*	?	48*	144%
Cc1c(C(=O)O/N=C(\N)c2ccccn2)cccc1[N+](=O)[O-]	28	?	22*	-29%
CCOc1ccc(NC(=O)CN2CCc3cc4c(cc3C2)OCCCO4)cc1OCC	-3	?	-2	8%
COc1ccc(NC(=O)N2CCc3ccccc32)cc1	38	.	29*	126%
